Assay outcomes (PubChem BioAssay)
Most compounds without a hit are left out; they make up all but 5.3% or so of the library.
FMDV antiviral – foot and mouth disease virus antiviral activity. FMDV antiviral cell-based qHTS. Potency, µM (top dose mostly 57.9 µM), for the others: at the top dose activity change, negative = inhibition, most hits filed as inhibitors. 410,000 compounds, 1.2% hits. AID 1159524; calls by dose curve; tested in HEK293T cells; note: read-out not given here; nearly all actives have a fitted effect of over 45% in size
VACV mCherry inh – vaccinia inhibition (mCherry reporter) | AID 720579 | 310,000 compounds, 0.63% hits | Vaccinia virus mCherry reporter infection, fluorescence | Potency, µM (top dose mostly 36.5 µM), for inactives: at the top dose activity change, negative = inhibition, most hits filed as inhibitors; calls by dose curve; tested in A549 cells; note: nearly all actives have a fitted effect of over 35% in size
HCV inhibitor – inhibitors of hepatitis C virus infection; AID 651820; Huh7.5.1 HCVcc-Cre infection, luciferase reporter, 44 h; 340,000 compounds, 3.4% hits; Potency, µM (doses to about 41.8 µM), inactives show at the top dose activity change, negative = inhibition, actives largely listed as inhibitors; active = well fitted inhibition curve with a large enough effect; inconclusive = small, poorly fitted or top-dose-only effect, or another doubt; inactive = no such curve, though single readings can be large or run the other way
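1,000 cells/well; 4 h culture; + compound; + HCVcc-Cre (~0.5 moi); 44 h; luciferase substrate, RT 15 min; read 15 sec.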
LASV entry inh – blocks Lassa virus binding to or entry into cells | Lassa virus pseudotype entry inhibition, cell reporter | Potency, µM (titrated, usually from 37.9 µM), for the others: top-dose activity change, negative = inhibition, usual class: inhibitors | 300,000 compounds, 1.2% hits; calls by dose curve; tested in HEK293 cells; note: nearly all actives have a fitted effect of over 50% in size
MARV entry inh – Marburg virus entry inhibition; Marburg virus pseudotyped entry inhibition, cell reporter; Potency, µM (top dose mostly 37.8 µM), inactives show at the top dose activity change, negative = inhibition, actives largely listed as inhibitors; 300,000 compounds, 1.8% hits; calls by dose curve; tested in HEK293 cells
VACV Venus inh – inhibitors of vaccinia virus (Venus reporter) | Vaccinia virus Venus reporter expression, fluorescence | Potency, µM (doses to about 36.5 µM), inactives show top-dose activity change, negative = inhibition, actives largely listed as inhibitors | 330,000 compounds, 0.46% hits; calls by dose curve; tested in A549 cells; note: nearly all actives have a fitted effect of over 30% in size
* marks the source's active call; other numbers are inactive results; [ ] = another dose, or the depositor's remark. % is set by controls: 0 for no effect and ±100 for the full control effect; potency is the fitted concentration of half-maximal effect.

`Cc1cccc(CCNC(=O)C2CCC(CNS(=O)(=O)c3c(C)cc(C)cc3C)CC2)c1` (configuration not stated) gave FMDV antiviral -23.9%, VACV mCherry inh -0.1%, LASV entry inh inconclusive and VACV Venus inh -5.2%.
For Cc1cc(Br)ccc1NC(=O)C1CCN(S(=O)(=O)c2cnc[nH]2)CC1 the results were FMDV antiviral 14.5% and HCV inhibitor 4.5%.
`CS(=O)(=O)c1oc(-c2ccc(F)cc2)nc1S(=O)(=O)c1ccc(Cl)cc1` gave FMDV antiviral 25.1µM*, VACV mCherry inh inconclusive, LASV entry inh inconclusive, MARV entry inh -15.2%[46.1 µM] and VACV Venus inh inconclusive.
Cc1cc2c(N=O)c(NO)ccc2[nH]1 was read as FMDV antiviral -2.2%, VACV mCherry inh inconclusive, HCV inhibitor inconclusive, LASV entry inh inconclusive, MARV entry inh 1.41µM* and VACV Venus inh inconclusive.
Screening Cc1[nH]c2ccccc2c1C(=O)COC(=O)c1c(-c2ccccc2Cl)noc1C returned FMDV antiviral -23.3%, VACV mCherry inh inconclusive, HCV inhibitor inconclusive, LASV entry inh -9.0%, MARV entry inh inconclusive and VACV Venus inh inconclusive.
`COC(=O)N/N=C\c1cc(Br)ccc1OCc1ccccc1` gave FMDV antiviral -27.0%, VACV mCherry inh -20.1%, HCV inhibitor 10µM*, LASV entry inh inconclusive, MARV entry inh -6.9% and VACV Venus inh -11.3%.
For C=CCNc1ncnc2c1ncn2[C@H]1CN(CCc2ccccc2)C[C@@H](CO)O1 the results were FMDV antiviral -9.3%, VACV mCherry inh 20.3% and VACV Venus inh -1.3%.
CO[C@@]12[C@H](COC(N)=O)C3=C(C(=O)C(C)=C(N)C3=O)N1C[C@@H]1N[C@@H]12 was read as FMDV antiviral -13.0%, VACV mCherry inh inconclusive, HCV inhibitor 5.7% and VACV Venus inh inconclusive.
For COCCN1C(=O)Cc2c1nc(N)c1c(N)nc(N3CCN(c4ccc(F)cc4)CC3)c(C#N)c21 the results were FMDV antiviral -15.4% and HCV inhibitor -25.4%.
For CSc1oc(-c2ccc(F)cc2)nc1S(=O)(=O)c1ccc(F)cc1 the results were FMDV antiviral -24.4%, VACV mCherry inh inactive, HCV inhibitor -3.1% and VACV Venus inh -9.8%.
`COC(=O)[C@]1(C)N[C@H](CN(C)C(=O)Nc2ccc(C)cc2)[C@@H]2C(=O)N(Cc3ccccc3)C(=O)[C@@H]21` gave FMDV antiviral -9.1%, VACV mCherry inh inactive, HCV inhibitor 2.82µM* and VACV Venus inh -8.1%.
For S=C(NCc1ccc(Cl)cc1Cl)NC1CCCCC1 the results were FMDV antiviral -5.9%, VACV mCherry inh inconclusive, HCV inhibitor inconclusive, LASV entry inh 8.91µM*, MARV entry inh inconclusive and VACV Venus inh inconclusive.
`CCNC(=S)NNC(=O)c1cc(-c2ccc(OCC)cc2)nc2ccccc12` gave FMDV antiviral 12.6µM*, HCV inhibitor -14.2%, LASV entry inh 1.16µM* and MARV entry inh inconclusive.
Screening c1ccc(CCNc2ccc3c(c2)Cc2ccccc2-3)nc1 returned FMDV antiviral 28.6%, VACV mCherry inh inconclusive, HCV inhibitor -6.7%, LASV entry inh inconclusive, MARV entry inh 1µM* and VACV Venus inh 27.2%.
For CN(Cc1cccc(Cl)c1Cl)c1ccc(S(=O)(=O)N2CCCCC2)cc1[N+](=O)[O-] the results were FMDV antiviral 0.0%, VACV mCherry inh -0.1%, HCV inhibitor 11.2µM*, LASV entry inh 5.6%, MARV entry inh inconclusive and VACV Venus inh -14.6%.
For OCC1OC(n2ccc3c(NO)ncnc32)C(O)C1O (configuration not stated) the results were FMDV antiviral inconclusive, VACV mCherry inh inconclusive, HCV inhibitor inconclusive, LASV entry inh inconclusive, MARV entry inh 0.316µM* and VACV Venus inh 1.12µM*.
`Cn1c(CN2CCCCC2)nc2cc(NC(=O)c3ccc(F)cc3)ccc21` gave FMDV antiviral inconclusive, HCV inhibitor 10µM*, LASV entry inh inconclusive and MARV entry inh inconclusive.
O=C1NN=C2CCCCCCCCCCC12 (configuration not stated) was read as FMDV antiviral -3.9%, VACV mCherry inh -19.5% and VACV Venus inh -23.7%.
For C[n+]1ccccc1/C=C/c1ccc([N+](=O)[O-])cc1 the results were FMDV antiviral -2.5%, VACV mCherry inh inconclusive, HCV inhibitor 10µM*, LASV entry inh 8.3%[46.1 µM], MARV entry inh 1.7%[46.1 µM] and VACV Venus inh -28.2%.
For CC1(C(=O)O)CCN1C(=O)c1ccccc1F (configuration not stated) the results were FMDV antiviral 5.01µM*, VACV mCherry inh 22.5% and VACV Venus inh -8.1%.
COc1ccc2ccccc2c1/C=N/NC(=O)c1ccc(C)nc1 was read as FMDV antiviral 23.4% and HCV inhibitor inconclusive.
Cc1ccc(Nc2nc(-c3c(C)nc4ccccn34)cs2)cc1 was read as FMDV antiviral 25.1µM*, VACV mCherry inh inconclusive, HCV inhibitor inconclusive, LASV entry inh inconclusive, MARV entry inh -40.9% and VACV Venus inh 10µM*.
`CCCNC1=C(C)C(=O)C2=C(C1=O)C(COC(N)=O)[C@]1(OC)C3NC3CN21` (some centres not stated) gave FMDV antiviral -3.4%, VACV mCherry inh inconclusive, HCV inhibitor inconclusive, LASV entry inh inconclusive, MARV entry inh 6.31µM* and VACV Venus inh inconclusive.
For CCc1ccc(C2=NN(c3ccc(S(N)(=O)=O)cc3)C(c3ccc(F)cc3)C2)cc1 (configuration not stated) the results were FMDV antiviral -9.7%, VACV mCherry inh inconclusive, HCV inhibitor inconclusive, LASV entry inh 7.94µM*, MARV entry inh inconclusive and VACV Venus inh inconclusive.
`O=C(C[n+]1cccc2cccc(O)c21)c1ccc(Cl)cc1` gave VACV mCherry inh inactive and VACV Venus inh 3.6%.
For Oc1ccc(Cl)cc1CN1CCOc2c(O)cc(-c3nc4ccccc4s3)cc2C1 the results were FMDV antiviral -17.4%, VACV mCherry inh -24.2% and VACV Venus inh -10.5%.
CCOC(=O)c1c(NC(=O)c2ccccc2)sc2c1CCc1ccccc1-2 was read as FMDV antiviral -17.6%, VACV mCherry inh -3.1%, HCV inhibitor -22.0%, LASV entry inh 13.5%, MARV entry inh inconclusive and VACV Venus inh -12.2%.
For CCOC(=O)N1CCN(C(=O)CSCC(=O)Nc2nc(-c3ccc(-c4ccccc4)cc3)cs2)CC1 the results were FMDV antiviral inconclusive, VACV mCherry inh inconclusive, HCV inhibitor 5.62µM* and VACV Venus inh inconclusive.
CN(c1ccccc1C(=O)O)S(=O)(=O)c1ccc2[nH]c(=O)oc2c1 was read as FMDV antiviral -14.1%, VACV mCherry inh -10.1%, LASV entry inh inconclusive, MARV entry inh inconclusive and VACV Venus inh -11.4%.
